# Compound activity: PubChem BioAssay, several laboratories
# This is one part of a sample in which hits are shown more often than they occur.
# ARNT-TACC3 inh – disruptors of ARNT/TACC3 protein interaction, primary screen, biochemical, AlphaScreen, single concentration; Transforming acidic coiled-coil-containing protein 3 (Homo sapiens), Q9Y6A5; AlphaScreen His-ARNT PAS-B/GST-TACC3 binding, luminescence; TACC3 fragment carries E629A point mutation; inhibition, % at 9.99 µM; 390,000 tested, 0.66% active; AID 623870, 2012;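 active = mean inhibition of replicates at least 50% and at least half of replicates each reaching 50%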;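 note: 0% = complete ARNT plus TACC3 wells and 100% = ARNT alone without TACC3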
# ERp5 inh – inhibitors of ERp5-driven insulin aggregation, primary screen, biochemical, turbidity, absorbance 650 nm, single point; Protein disulfide-isomerase A6 (Homo sapiens), Q15084; 90 min; inhibition, % at 9.99 µM; 350,000 tested, 0.05% active; AID 651711, 2012;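 active = mean replicate inhibition above about 25%, with every replicate also reaching it, limit read from the data, passing the limit was not always enough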
# Target sequence (Q15084 whole entry, looked up): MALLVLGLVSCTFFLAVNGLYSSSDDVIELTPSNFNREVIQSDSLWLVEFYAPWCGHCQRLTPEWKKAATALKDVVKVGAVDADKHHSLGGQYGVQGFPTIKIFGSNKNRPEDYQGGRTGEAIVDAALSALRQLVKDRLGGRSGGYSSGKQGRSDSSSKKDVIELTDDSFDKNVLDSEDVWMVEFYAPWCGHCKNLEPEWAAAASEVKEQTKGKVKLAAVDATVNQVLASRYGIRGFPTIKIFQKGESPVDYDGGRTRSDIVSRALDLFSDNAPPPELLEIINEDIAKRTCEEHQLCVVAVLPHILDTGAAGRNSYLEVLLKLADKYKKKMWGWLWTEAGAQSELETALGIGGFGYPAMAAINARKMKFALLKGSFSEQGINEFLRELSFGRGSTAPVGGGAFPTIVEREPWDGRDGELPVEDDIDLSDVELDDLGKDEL
# PglD DTNB – C. jejuni PglD acetyltransferase inhibitors, primary screen, biochemical, DTNB colorimetric, single point. purified PglD enzyme, DTNB colorimetric CoA detection. 360,000 tested, 0.098% active. inhibition, % at 12.5 µM. UDP-N-acetylbacillosamine N-acetyltransferase PglD (Campylobacter jejuni); in the data active = inhibition above about 16%, passing the limit was not always enough
# ALR inh – inhibitors of human ALR sulfhydryl oxidase, primary screen, biochemical, H2O2 detection, HRP-luminol luminescence, single point; FAD-linked sulfhydryl oxidase ALR (Homo sapiens), P55789; purified ALR, DTT oxidation; inhibition, % (concentration not given with the values); 290,000 tested, 3.8% active;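 active = mean replicate inhibition above about 79%, with every replicate also reaching it, limit read from the data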
# NRP1-CendR mod – modulators of CendR peptide binding to NRP-1, primary screen, biochemical, fluorescence polarization, uHTS; 360,000 tested, 0.85% active; Neuropilin-1 (Homo sapiens), O14786; inhibition, % at 25 µM; FAM-RPARPAR peptide binding to NRP-1;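 active = inhibition or corrected inhibition above about 18%, plus a signal ratio from 0.5 to 1.5, limit read from the data, passing the limit was not always enough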
# PDI inh – inhibitors of human PDI, primary screen, biochemical, turbidity, single point, plate reader; 350,000 tested, 0.052% active; inhibition, % at 10 µM; AID 588391, 2011; PDI insulin aggregation turbidity, A650, 90 min;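 active = mean inhibition across replicates of 30% or more, whatever share of single replicates reach that level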
# Numbers without * were called inactive; . = no result shown.
SMILES,ARNT-TACC3 inh,ERp5 inh,PglD DTNB,ALR inh,NRP1-CendR mod,PDI inh
O=C(C[C@@H]1CC[C@H](NC(=O)Nc2ccccc2)[C@@H](CO)O1)NCc1cccc(F)c1,0,-2,3,.,.,.
COc1ccc(C(=O)c2nccc3cc(OC)c(OC)cc23)cc1OC,32,.,1,-25,26*,-3
Cc1ccc2c(=O)cc(C(=O)Nc3ccc(S(=O)(=O)Nc4onc(C)c4C)cc3)oc2c1,8,-2,1,97*,3,12
CN1CCN(c2nc(-c3ccccc3)ncc2S(C)(=O)=O)CC1,-2,0,-1,4,17*,8
CCCC(=O)Nc1ccc2c(c1)C(=O)N(C)[C@H]1CC[C@H](CC(=O)OC)O[C@@H]1CO2,.,0,.,.,.,.
CCc1ccc(NC(=O)c2nc(S(=O)(=O)Cc3ccccc3)ncc2Cl)cc1,-1,-1,2,-5,18,9
C[C@@H]1CN([C@@H](C)CO)C(=O)c2cc(NS(=O)(=O)c3ccc(Cl)cc3)ccc2O[C@H]1CN(C)C,.,0,11,.,.,.
Oc1ccc(NC(=S)N=Nc2c(O)[nH]c3ccccc23)cc1,67*,-2,-4,5,3,-4
CCc1c(O)nc(SCC(=O)c2ccccc2)n(-c2ccccc2)c1=O,-5,-5,-9,99*,-2,0
COc1ccc(CC(=O)OCC(=O)c2ccc(OC)c(OC)c2)cc1,-1,4,0,-4,17*,-4
Cc1ccc(C(=O)CNc2ccccc2C)cc1,0,-10,3,1,1,8
CCc1c(O)nc(SCC(=O)Nc2ccccc2C)[nH]c1=O,-9,.,0,99*,-14,0
CC(=O)N(C)C[C@H]1Oc2cc(-c3ccccc3C)ccc2S(=O)(=O)N([C@@H](C)CO)C[C@@H]1C,-3,6,0,.,.,.
CC(C)NC(=O)N(C)C[C@@H]1Oc2ccc(NC(=O)CCCCCC(=O)Nc3ccccc3N)cc2CC(=O)N([C@@H](C)CO)C[C@H]1C,-6,2,-3,.,.,.
COC(=O)c1ccccc1NC(=O)Cn1c(CCC(=O)O)ccc1-c1cccs1,2,.,-6,32,-22,7
CC#CCN(Cc1ccco1)C(=O)C1CCC(=O)N(CCc2cccc(F)c2)C1 (stereo unspecified),.,6,-10,.,-6,8
CCCNC(=O)N1C[C@H](C)[C@@H](OC)CN(C)C(=O)c2ccc(NC(=O)CCC)cc2OC[C@H]1C,10,-2,1,.,.,.
CCOc1ccc(N=Cc2c(C)[nH]n(-c3nc4ccccc4[nH]3)c2=O)cc1,72*,-4,.,.,-16,-2
CCCn1c(NCc2cc(OC)ccc2OC)nc2ccccc21,2,.,2,89*,-6,4
CCCNC(=O)N1C[C@H](C)[C@H](OC)CN(C)C(=O)c2ccc(NS(C)(=O)=O)cc2OC[C@@H]1C,13,6,0,.,.,.
CCn1c(CNc2ccc(Cl)cc2)nnc1SCCN1CCCCC1,7,.,-7,98*,10,-1
C[C@@H]1CN([C@@H](C)CO)C(=O)c2cccc(NC(=O)Nc3ccc(C(F)(F)F)cc3)c2O[C@@H]1CN(C)C,2,1,-11,.,.,.
CC(C(=O)Nc1ccc(O)cc1)c1cccc(C(=O)c2ccccc2)c1 (stereo unspecified),.,-6,.,99*,10,-10
NC(=O)SCC(=O)Nc1ccc(Cl)cc1,-6,.,8,99*,-2,-2
O=C(CC(Sc1ccc(Br)cc1)C(=O)O)c1ccc(F)cc1 (stereo unspecified),-4,-5,7,.,7,11
CCC(=O)Nc1ccc2c(c1)C(=O)N(C)[C@H]1CC[C@H](CC(=O)NCCc3ccccc3)O[C@@H]1CO2,-7,3,9,.,.,.
